Among the data in PubChem BioAssay (EPA / NIEHS) are outcome and AC50 values, retold here.

A word on the AC50: it is the concentration giving half of the maximal activity seen.

Active and inactive are the calls of the source. How the source made its calls: active means hit-call score of the fitted dose curve at least 0.9, where 1 is the maximum; inactive means score below 0.9.

Read-out in this test: Tissue Factor, F3 (gene 2152)
The test can be described thus: BSK_LPS_TissueFactor: BioMAP Diversity Plus: LPS Assay for Tissue Factor Biomarker Activity (AID 2283084). The following applies: primary human HUVEC with PBMC; actives raise or lower the signal. On the procedure:
BSK_LPS is a cell-based, multiplexed-readout assay that uses umbilical vein endothelium and peripheral blood mononuclear cells, a human vascular primary cell co-culture, with measurements taken at 24 hours after chemical dosing in a 96-well plate.BSK_LPS_TissueFactor is an assay component measured in the BSK_LPS assay. It measures CD142 Tissue Factor antibody related to regulation of gene expression using ELISA technology.Data from the assay component BSK_LPS_TissueFactor was analyzed into 1 assay endpoint. This assay endpoint, BSK_LPS_TissueFactor, was analyzed with bidirectional fitting relative to DMSO as the negative control and baseline of activity. Using a type of binding reporter, gain or loss-of-signal activity can be used to understand changes in the signaling as they relate to the gene F3. Furthermore, this assay endpoint can be referred to as a primary readout, because this assay has produced multiple assay endpoints where this one serves a signaling function. To generalize the intended target to other relatable targets, this assay endpoint is annotated to the cytokine intended target family, where the subfamily is coagulation factor.
The levels of cell surface (or secreted, indicated by the prefix "s") biomarker endpoints were measured by ELISA. Overt cytotoxicity to cells in confluent adherent cultures (all systems other than the BT system) was assessed by measuring total protein levels using sulforhodamine B (SRB) staining in parallel cultures at the time of biomarker measurements, indicated as SRB endpoints. For proliferation assays for adherent cell types, individual cell types are cultured at sub-confluence and relative cell numbers quantified by SRB staining at time points optimized for each system (48 h: 3C and CASM3C systems; 72 h: BT and HDF3CGF systems; 96 h: SAg system). SRB was performed by staining cells with 0.1% SRB after fixation with 10% TCA and reading wells at 560 nm.Viability and proliferation of PBMC (T cells) was quantified by Alamar Blue reduction for the SAg and BT systems. For PBMC viability (referred to as PBMC Cytotoxicity within the assay endpoint names), cells were plated (75,000/well in a 96-well plate) and then chemical samples added for 1 h before addition of activators, SEB and TSST-1 (20 ng/mL final concentration each). Cells were incubated for 90 h. Then, Alamar Blue (20 uL/well) (Invitrogen, Cat DAL1100) was added for 6 h, and the plates were read with a fluorescence microplate reader at 546/580 nm (excitation/emission). For PBMC proliferation, cells were plated and activated as above but incubated for only 16 h prior to addition of Alamar Blue. Plates were read after 6 h.
On to `COC(=O)N(C(=O)N1CO[C@@]2(C(=O)OC)Cc3cc(Cl)ccc3C2=N1)c1ccc(OC(F)(F)F)cc1`, for which the outcome was inactive.

Take `COP(=O)(OC)O/C(C)=C/C(=O)N(C)C`: the outcome was inactive.

With `COCC(=O)N(c1c(C)cccc1C)C(C)C(=O)OC` (stereo not given), the result was inactive.

On to `CCOc1nc(F)cc2nc(S(=O)(=O)Nc3c(Cl)cccc3Cl)nn12`, for which the result was inactive.

With `Cc1cc(C)nc(Nc2ccccc2)n1`, the outcome was inactive.

In the case of `COC(=O)NS(=O)(=O)c1ccc(N)cc1`, the result was inactive.

Turning to `O=P(O)(O)CCCl`, the result was inactive.

As to `CC1(C)C(C=C(Cl)Cl)C1C(=O)OC(C#N)c1cccc(Oc2ccccc2)c1` (stereo not given), the result was inactive.

As for `CC(C)Oc1cccc(NC(=O)c2ccccc2C(F)(F)F)c1`, the outcome was inactive.

Take `CC(C)=CC1C(C(=O)OCc2coc(Cc3ccccc3)c2)C1(C)C` (stereo not given): the result was inactive.

Regarding `CCSC(=O)N1CCCCCC1`, the result was inactive.

As to `COC(=O)NC(=S)Nc1ccccc1NC(=S)NC(=O)OC`, the result was inactive.

On to `CCOC(=O)C(C)OC(=O)c1cc(Oc2ccc(C(F)(F)F)cc2Cl)ccc1[N+](=O)[O-]` (stereo not given), for which the outcome was inactive.

Take `CCOP(=S)(OCC)Oc1nc(Cl)n(C(C)C)n1`: the result was inactive.

As for `CC(C)(C)C(=O)C(Oc1ccc(Cl)cc1)n1cncn1` (stereo not given), the outcome was inactive.

For `CCCCC(C#N)(Cn1cncn1)c1ccc(Cl)cc1` (stereo not given), the result was inactive.

For the compound `CO/N=C(/C1=NOCCO1)c1ccccc1Oc1ncnc(Oc2ccccc2Cl)c1F`, the outcome was inactive.

Regarding `O=C(Nc1ccccc1-c1ccc(Cl)cc1)c1cccnc1Cl`, the result was inactive.

As to `COC(=O)c1c(C(F)F)nc(C(F)(F)F)c(C2=NCCS2)c1CC(C)C`, the result was inactive.

For `C=CCOC(=O)C(C)(C)OC(=O)c1cc(-n2c(=O)cc(C(F)(F)F)n(C)c2=O)ccc1Cl`, the outcome was inactive.

With `CCOP(=O)(OCC)Oc1nc(Cl)c(Cl)cc1Cl`, the result was inactive.

Consider `CNC(=O)Oc1cccc2ccccc12`, for which the outcome was inactive.

On to `CCCCC(O)(Cn1cncn1)c1ccc(Cl)cc1Cl` (stereo not given), for which the result was inactive.

With `C=C(C)CN(CC)c1c([N+](=O)[O-])cc(C(F)(F)F)cc1[N+](=O)[O-]`, the result was inactive.

With `COc1cc(OC)nc(NC(=O)NS(=O)(=O)c2ncccc2OCC(F)(F)F)n1`, the outcome was inactive.

In the case of `O=C1C2CC=CCC2C(=O)N1SC(Cl)(Cl)Cl` (stereo not given), the AC50 was 31.4 µM (active).

As to `N#CN=C1SCCN1Cc1ccc(Cl)nc1`, the outcome was inactive.

In the case of `CNC(=O)N(C)c1nnc(C(C)(C)C)s1`, the outcome was inactive.

Regarding `Cc1nc(N(C)C)nc(OC(=O)N(C)C)c1C`, the result was inactive.

As to `CC(C)NC(=O)N1CC(=O)N(c2cc(Cl)cc(Cl)c2)C1=O`, the result was inactive.

On to `CN=C=S`, for which the outcome was inactive.

In the case of `CSC(=O)c1c(C(F)F)nc(C(F)(F)F)c(C(=O)SC)c1CC(C)C`, the result was inactive.

On to `CCCCOCN(C(=O)CCl)c1c(CC)cccc1CC`, for which the half-maximal activity concentration (AC50) was 30.2 µM (active).

Turning to `Clc1cccc(C(Cl)(Cl)Cl)n1`, the outcome was inactive.

`CCN(CC)C(=O)C(C)Oc1cccc2ccccc12` (stereo not given): the outcome was inactive.

For `CC(C)Nc1nc(Cl)nc(NC(C)C)n1`, the result was inactive.

`Cn1c(-c2ccccc2)cc(-c2ccccc2)[n+]1C`: the result was inactive.

Take `CCNP(=S)(OC)O/C(C)=C/C(=O)OC(C)C` (stereo not given): the result was inactive.

For the compound `CCCN(CC)CC1COC2(CCC(C(C)(C)C)CC2)O1` (stereo not given), the outcome was inactive.

With `CC1(C)CON(Cc2ccccc2Cl)C1=O`, the result was inactive.
